Pf growth 48h – Primary qHTS for delayed death inhibitors of the malarial parasite plastid, 48 hour incubation; 5.9% of 310,000 active; AID 504832, 2011; P. falciparum luciferase growth in erythrocytes, 48 h; Potency, µM (top dose mostly 28.7 µM), for the others: at the top dose activity change, negative = inhibition, hits mostly inhibitors
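Cell-based growth assay: transgenic P. falciparum expressing firefly luciferase, cultured in red cells within RPMI 1640 containing 0.5% w/v Albumax, 24 mM bicarbonate and gentamycin. A drop in luciferase activity indicates inhibition.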
AMA1 RON2 block – qHTS for Inhibitors of AMA1-RON; Towards Development of Antimalarial Drug Lead: Primary Screen; Plasmodium falciparum AMA1 (3D7) - RON2 peptide interaction; AlphaScreen AMA1-biotinylated RON2 peptide binding; Potency, µM (series often up to 58.2 µM), inactives show top-dose activity change, negative = inhibition, most hits filed as inhibitors; 0.2% of 360,000 active;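 also: 0% = vehicle wells and -100% = peptide control; nearly all actives have a fitted effect of over 45% in size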
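AMA1 (3D7) with his tag at 25 nM final met compounds first, then biotinylated RON2 peptide at 25 nM; detection used donor plus acceptor beads, 10 µg/mL apiece, read by AlphaScreen after 30 min at room temperature.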
HCV inh – qHTS Assay for Inhibitors of Hepatitis C Virus (HCV); Huh7.5.1 HCVcc-Cre infection, luciferase reporter, 44 h; AID 651820, 2012; Potency, µM (doses to about 41.8 µM), without a hit: top-dose activity change, negative = inhibition, most hits filed as inhibitors; 3.4% of 340,000 active
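Reporter virus HCVcc-Cre (~0.5 moi) infects cells exposed to compound; seeding density 1,000 cells/well with 4 h settling beforehand. Luminescence, 15 sec read, taken 44 h post-infection following a 15 min RT substrate incubation.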
Pf growth 96h – Primary qHTS for delayed death inhibitors of the malarial parasite plastid, 96 hour incubation; P. falciparum luciferase reporter growth, 96 h; Potency, µM (doses to about 28.7 µM), without a hit: top-dose activity change, negative = inhibition, actives largely listed as inhibitors; 6.9% of 320,000 active
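Delayed-death screen, second-generation endpoint: infected erythrocytes, 2% hematocrit, 0.05% parasitemia final; 96 hours at 37 C, 5% CO2; luciferase detection reagent; luminescence decrease equals reduced growth.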
AmpC no deterg – qHTS Inhibitors of AmpC Beta-Lactamase (assay without detergent); 0.52% of 330,000 active; AmpC nitrocefin hydrolysis, absorbance 480 nm, 0.0001% Triton; P00811; Potency, µM (highest dose often 57.1 µM), for inactives: top-dose activity change, negative = inhibition, usual class: inhibitors;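 also: plate controls were no compound for no effect and no enzyme for full effect; nearly all actives have a fitted effect of over 20% in size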
Target sequence (P00811 whole entry, looked up): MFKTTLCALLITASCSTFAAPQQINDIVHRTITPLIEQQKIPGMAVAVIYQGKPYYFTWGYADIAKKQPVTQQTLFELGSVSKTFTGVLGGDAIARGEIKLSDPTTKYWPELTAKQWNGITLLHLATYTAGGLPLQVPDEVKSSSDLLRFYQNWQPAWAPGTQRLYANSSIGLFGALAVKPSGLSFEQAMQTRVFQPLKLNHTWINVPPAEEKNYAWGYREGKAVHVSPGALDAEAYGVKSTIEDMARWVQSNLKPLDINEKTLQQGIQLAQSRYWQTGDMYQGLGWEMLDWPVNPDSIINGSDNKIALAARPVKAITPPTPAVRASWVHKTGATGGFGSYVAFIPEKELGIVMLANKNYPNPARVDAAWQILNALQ
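AmpC (5.3 nM in the dispensed reagent) in 20 mM phosphate pH 7.0 with 0.01% (detergent screen) or 0.0001% Triton X-100 was preincubated with compounds for 15 min at room temperature. Nitrocefin was then added from an 800 uM solution, and hydrolysis was followed at 480 nm.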
AmpC detergent – qHTS Inhibitors of AmpC Beta-Lactamase (assay with detergent); Potency, µM (top dose mostly 114 µM), inactives show top-dose activity change, negative = inhibition, usual class: inhibitors; AID 485294, 2010; 0.041% of 370,000 active; AmpC hydrolysis of nitrocefin, absorbance 480 nm, 0.01% Triton;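 also: 0% = no-compound wells and -100% = no-enzyme wells; nearly all actives have a fitted effect of over 25% in size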
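20 mM phosphate pH 7.0 + 0.01% (detergent screen) or 0.0001% Triton X-100; 5.3 nM AmpC reagent; cpd preinc 15 min RT; nitrocefin (800 uM stock) to start; A480 q20 s × 4 min; Activity was normalised to no-enzyme and no-compound control wells.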
* = called active by the depositor; ? = inconclusive; nt = no result shown; [ ] = remark or other dose. Only some compounds are listed: those with a hit (about 11% of all), similar ones and a draw of the others. Calls follow the shape of the dose curve; as a rule, active = well fitted curve in the direction sought with a large enough effect; inconclusive = small, poorly fitted or top-dose-only effect, or another doubt; inactive = no such curve, though single readings can be large; an effect the other way counts as inactive or inconclusive. Unless noted, % is scaled to controls: 0 for no effect and ±100 for the full control effect; potency is read from the fitted curve at half-maximal effect.

SMILES	Pf growth 48h	AMA1 RON2 block	HCV inh	Pf growth 96h	AmpC no deterg	AmpC detergent
CN(C)CCCN(C(=O)c1ccco1)c1nc(-c2ccc(Cl)cc2)cs1	0%	-8%	11µM*	-7%	96%	-11%
Cc1c(C(=O)NCc2cccnc2)sc2nc(-c3ccccc3)cn12	?	-22%	2%	?	18%	?
O=S(=O)(Nc1ccc2c(c1)nc1n2CCN(Cc2ccccc2)C1)c1ccc(Cl)cc1	9.3µM*	6%	11µM*	38%	?	?
CCOC(=O)C1(CCOc2ccccc2)CCN(Cc2ccc(NC(C)=O)cc2)CC1	13µM*	-12%	-24%	15%	88%	5%
C=CC[C@@H](Cc1ccc(F)cc1)C(=O)OC[C@@H]1CCCN1C(=O)[C@H](CC=C)CC(=O)N(CCO)Cc1ccccc1	nt	-3%	1.4µM*	nt	273%	nt
CC(NC(=O)c1cccc(S(=O)(=O)N2CCN(C)CC2)c1)C1CC2CCC1C2 (centres undefined)	-17%	-12%	5%	2%	99%	?
CCC1Nc2ncnc(N3CCCCC3)c2N(Cc2ccc(C)cc2)C1=O (centres undefined)	nt	-5%	-21%	nt	34%	nt
S=C(Nc1ccccc1)Nc1nccs1	?	66%	?	7.4µM*	-35%	6%
CCOc1ccc(NC(=NCc2ccc3c(c2)OCO3)SC2CC(=O)N(c3ccccc3)C2=O)cc1 (centres undefined)	?	-13%	?	?	-33%	?
O=C(Cn1ncc(Cl)c(Cl)c1=O)N1CCOCC1	?	-8%	?	?	-41%	-3%
CC(=O)NC(c1ccco1)c1cc(Cl)c2cccnc2c1O (centres undefined)	?	nt	nt	?	-18%	?
Cc1ccc(C(=O)CSc2nnc3ccc4ccccc4n23)cc1	nt	nt	nt	nt	nt	3%
O=C(/C(=N/N=C/c1ccc(O)c(O)c1O)c1ccccc1)c1ccccc1	10µM*	15%	?	?	20µM*	19%
Cc1nc(S/C(=C\c2ccc(-c3ccc(C(=O)O)c(Cl)c3)o2)C(=O)O)n[nH]1	65%	18µM*	25%	52%	-35%	-3%
COc1ccc(-c2nc3sc(CCNC(=O)Cc4ccc(F)cc4)c(C)n3n2)cc1	nt	nt	nt	nt	nt	3%
O=S(=O)(c1ccc(OC(F)(F)F)cc1)N1CCC(O)(c2cccc(C(F)(F)F)c2)CC1	?	3%	8.9µM*	6%	1%	-4%
COc1ccc2c(c1)-c1nc(/N=C/c3ccc(O)cc3)sc1CC2	21%	0%	?	4.1µM*	-17%	-4%
CCCNC(=O)C(C)n1c2ccccc2c2nc(=O)cc(C)n21 (centres undefined)	nt	nt	nt	30%	-10%	?
CC1=C(C(=O)OCC(C)C)C(c2cccc(F)c2)N2C(=O)C(C)SC2=N1 (centres undefined)	10µM*	61%	2%	12µM*	4%	?
O=C1c2ccccc2C(=O)N1CCCc1nc2ccccc2c(=O)n1CCCn1ccnc1	-27%	-13%	0%	1.9µM*	8%	?
O=c1cc(O)c2c(=O)n(Cc3ccccc3)c3ccccc3c2o1	8.3µM*	-8%	?	?	-6%	4%
O=C(Cn1c(=O)n(-c2ccc(F)c(Cl)c2)c(=O)c2sc3ccccc3c21)NC1CCCCC1	nt	nt	nt	nt	nt	9%
Cc1ccc(CN2CC34C=CC(O3)C(C(=O)NCc3ccco3)C4C2=O)cc1 (centres undefined)	20%	-2%	9%	-5%	13%	-13%
CSc1sc(-c2n[nH]c(=S)n2C)c2c1C=CCC2	?	74%	?	5.9µM*	-6%	4%
CCOC(=O)c1c(NC(=O)COc2ccc(Cl)cc2C)sc(C(C)=O)c1C	nt	nt	nt	nt	nt	5%
SMILES	Pf growth 48h	AMA1 RON2 block	HCV inh	Pf growth 96h	AmpC no deterg	AmpC detergent
CC1=C(C(=O)OCc2ccccc2)C(c2ccc(Br)cc2)NC(=O)N1CCCCCC(=O)O (centres undefined)	nt	-13%	15%	nt	nt	nt
CNS(=O)(=O)c1cn(CC(=O)N2CCN(c3ccccc3OC)CC2)cc1S(=O)(=O)NC	nt	nt	nt	nt	nt	-5%
CC1CN(c2nc3ccccc3nc2C(C#N)C(=O)OC2CCCCC2)CC(C)O1 (centres undefined)	2.1µM*	0%	7%	?	5%	-12%
CCOc1ccccc1-c1nc(-c2cc3ccc(C)cc3[nH]c2=O)no1	9.3µM*	4%	?	-6%	-20%	?
Cn1c(=O)c2sccc2n2c(CCCC(=O)N3CCN(c4ccccn4)CC3)nnc12	?	-4%	4%	9.3µM*	0%	-3%
CCCNC(=S)NCCN1CCCCC1	7%	-11%	3%	10%	-9%	1%
COc1ccccc1OCc1ccc(C(=O)NC(C)(C)C)o1	18%	8%	?	93%	0%	-2%
CCOc1ccc(Br)cc1S(=O)(=O)NCCN1CCCC1	nt	3%	-6%	-2%	2%	3%
O=c1c2ccccc2c(-c2cccc(C(F)(F)F)c2)nn1-c1ccccc1	?	1%	8%	9.3µM*	-3%	0%
O=C(COC(=O)c1n[nH]c2ccccc12)Nc1cccc(S(=O)(=O)N2CCOCC2)c1	?	-8%	-18%	?	?	5%
CCOC(=O)CNC(=O)Cn1cnc2sc(C)c(S(=O)(=O)N3CCOCC3)c2c1=O	22%	6%	-2%	?	-7%	3%
CCOC(=O)C1CCN(Cc2ccccc2C(F)(F)F)CC1	37%	-18%	8%	22%	-1%	-2%
C/C(=N\NC(=O)c1nnn(-c2nonc2N)c1-c1cccs1)c1ccc(O)cc1	12µM*	-1%	?	12µM*	-40%	0%
COc1ccc2cc3cc(C(=O)NCCCN4CCc5ccccc5C4)sc3nc2c1	?	0%	-12%	?	-19%	-6%
CCC1CN2CCc3cc(OC)c(OC)cc3C2CC1CC1c2cc(OC)c(OC)cc2CCN1C(=O)C(Cc1c[nH]c2ccccc12)NC(=O)OC(C)(C)C (centres undefined)	nt	-21%	11µM*	nt	nt	nt
Cc1ccc(Nc2cc(C)nc(-c3ccccc3O)n2)cc1	nt	-2%	?	114%	-24%	?
CC(C)OC(=O)C1C(=O)CC(C)(O)C(C(=O)OC(C)C)C1c1ccc(F)cc1 (centres undefined)	nt	0%	8%	?	9%	?
Cc1ccc(NC(=O)CSc2nc(-c3cccs3)cc(C(F)(F)F)n2)cc1C	nt	nt	nt	nt	nt	10%
